Assay results as given in PubChem BioAssay (NCATS).
Where “and” joins values, the source holds several entries; their conditions need not be identical. Identical values can stand only once. Inconclusive results are not listed. Entries that show only a call come without a potency. Values without a mark were called inactive. Calls of active or inactive are those of the source. Unless noted, calls follow the shape of the dose curve; as a rule, active = well fitted curve in the direction sought with a large enough effect; inconclusive = small, poorly fitted or top-dose-only effect, or another doubt; inactive = no such curve, though single readings can be large; an effect the other way counts as inactive or inconclusive.

What was measured:
[1] = biological target: Cellular tumor antigen p53 (Homo sapiens) (UniProt P04637); assay: Primary qHTS for small molecule compounds that upregulate eGFP-tagged delta133p53alpha (in N-terminal) cells. (AID 2060322); settings: NCI-H358 eGFP-delta133p53alpha fluorescence, 24 h; activation: stronger effect = higher value; also: nearly all actives have a fitted effect of over 75% in size
Chain of Cellular tumor antigen p53 (Homo sapiens) (P04637 whole entry, looked up): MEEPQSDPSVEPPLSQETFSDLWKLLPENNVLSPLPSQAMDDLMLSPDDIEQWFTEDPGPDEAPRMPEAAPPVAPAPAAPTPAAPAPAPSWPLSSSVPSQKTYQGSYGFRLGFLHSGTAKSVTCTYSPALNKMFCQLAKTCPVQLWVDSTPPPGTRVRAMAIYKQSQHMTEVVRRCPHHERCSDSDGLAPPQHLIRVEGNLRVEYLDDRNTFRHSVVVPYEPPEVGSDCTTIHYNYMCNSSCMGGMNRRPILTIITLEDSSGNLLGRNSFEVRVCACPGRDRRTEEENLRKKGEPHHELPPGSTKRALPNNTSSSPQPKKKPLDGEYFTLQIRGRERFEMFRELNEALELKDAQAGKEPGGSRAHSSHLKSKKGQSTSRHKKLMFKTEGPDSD
Method in brief: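 NCI-H358 cells pre-induced 24 h with 10 ng/ml doxycycline to express N-terminal eGFP-delta133p53alpha, then dosed 24 h at 37C without doxycycline; fixed, Hoechst-stained, GFP intensity by laser scanning cytometry, normalized to DMSO (0%) and 57.5 uM 5-azacytidine (100%).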

[2] = biological target: Cellular tumor antigen p53 (Homo sapiens) (UniProt P04637); assay: Primary qHTS for small molecule compounds that upregulate eGFP-tagged delta133p53alpha (in C-terminal) cells. (AID 2060324); settings: NCI-H358 delta133p53alpha-eGFP (C-terminal tag), GFP fluorescence imaging, 24 h; series mostly up to 57.5 µM
Method in brief: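 NCI-H358 cells pre-induced 24 h with 100 ng/ml doxycycline to express delta133p53alpha-eGFP, then dosed in doxycycline-free medium for 24 h at 37C. Fixed, Hoechst-stained; GFP intensity by laser scanning cytometry, normalized to DMSO wells.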

[3] = biological target: Aldehyde dehydrogenase, mitochondrial (Homo sapiens) (UniProt P05091); assay: qHTS for Inhibitors of the Aldehyde Dehydrogenase Family (ALDH2) Validation screens (AID 2061302; active = well fitted inhibition curve with a large enough effect; title and protocol of this record describe different tests); settings: ALDH inhibition qHTS; series mostly up to 42.6 µM
[4] = biological target: Aldehyde dehydrogenase, mitochondrial (Homo sapiens) (UniProt P05091); assay: qHTS for Inhibitors of the Aldehyde Dehydrogenase Family (ALDH2) Primary screen (AID 2061308); settings: ALDH2 enzyme inhibition qHTS, 1536-well; series mostly up to 56 µM; also: nearly all actives have a fitted effect of over 55% in size

Row | SMILES | activation [1] | Potency [2] | Potency [3] | Potency [4]
1 | OCCN1CCN(CC/C=C2/c3ccccc3Sc3ccc(C(F)(F)F)cc32)CC1 | -48.7% | inactive | inactive | –
2 | COc1cc2c(CCNC(C)=O)c[nH]c2cc1O | -10.8% | inactive | inactive | –
3 | Nc1c(S(=O)(=O)O)cc(Nc2ccc(Nc3nc(Cl)nc(Nc4ccc(S(=O)(=O)O)cc4)n3)c(S(=O)(=O)O)c2)c2c1C(=O)c1ccccc1C2=O | -2.44% | inactive | inactive | –
4 | N.N.O=C(O)C1(C(=O)O)CCC1.[Pt+2] | -8.5% | inactive | inactive | –
5 | CCNC(=O)[C@H]1O[C@@H](n2cnc3c(N)nc(NCCc4ccc(CCC(=O)O)cc4)nc32)[C@H](O)C1O (stereo partly drawn) | -0.799% | inactive | inactive | –
6 | COc1ccc(CCN(C)CCc2ccc(OC)c(OC)c2)cc1OC | -16.8% | inactive | inactive | –
7 | O=c1[nH]c(=S)[nH]c(-c2ccccc2)c1Cc1c(O)ccc2ccccc12 | -41.1% | inactive | inactive | –
8 | CNc1cc(NS(=O)(=O)c2ccc(N)cc2)nc(NC)n1 | -5.43% | inactive | inactive | –
9 | CCN(CC)CCOC(=O)c1cc(Cl)c(N)cc1OC | -18.7% | inactive | inactive | –
10 | C1CCc2nnnn2CC1 | -8.09% | inactive | inactive | –
11 | C#CCN(C)Cc1ccccc1 | 2.82% and -8.29% | inactive | inactive | –
12 | N[C@@H](CS(=O)O)C(=O)O | -27.4% | inactive | inactive | –
13 | NO | -15.6% | inactive | inactive | –
14 | C#CCN(C)CCCOc1ccc(Cl)cc1Cl | -2.51% and -6.18% | inactive | inactive | –
15 | COc1cc2c(cc1OC)-c1cc(=Nc3c(C)cc(C)cc3C)n(C)c(=O)n1CC2 | -30.7% | inactive | inactive | –
16 | NC(Cc1ccc(Cl)cc1)C(=O)O (stereo not drawn) | -15.1% and -12.2% | inactive | inactive | –
17 | CCCCCCCCCC[Si](C)(C)CCC(=O)NC(Cc1ccc(C)cc1)c1ccccc1 (stereo not drawn) | -9.05% | inactive | inactive | –
18 | C=CCN1CCc2c(cc(O)c(O)c2Br)[C@@H](c2ccccc2)C1 | -46.3% | inactive | inactive | –

Row | SMILES | activation [1] | Potency [2] | Potency [3] | Potency [4]
19 | Nc1nc2c(cnn2CCc2ccccc2)c2nc(-c3ccco3)nn12 | -28.5% | inactive | inactive | –
20 | C=CCN1CCc2cc(O)c(O)cc2C(c2ccccc2)C1 (stereo not drawn) | -43.2% | inactive | inactive | –
21 | O=c1[nH]c(=O)c2nc3ccccc3nc2[nH]1 | -4.5% | inactive | inactive | –
22 | CSc1ccc2c(c1)C(N1CCN(C)CC1)Cc1ccccc1S2 (stereo not drawn) | 48% | inactive | inactive | –
23 | CN1CCN(CCCN2c3ccccc3Sc3ccc(Cl)cc32)CC1 | 23.2% and -10.9% and -6.59% | inactive | inactive | –
24 | CCCCCC[C@@H]([C@@H](C)O)n1cnc2c(N)ncnc21 | -41.6% | inactive | inactive | –
25 | Clc1ccc(N2CCN(Cc3c[nH]c4ncccc34)CC2)cc1 | -17.7% | inactive | inactive | –
26 | CC(=O)Oc1cc(C(C)C)c(OCCN(C)C)cc1C | -0.837% and 6.26% | inactive | inactive | –
27 | CCCn1c(=O)c2[nH]c(-c3ccc(S(=O)(=O)O)cc3)nc2n(CCC)c1=O | -6.22% | inactive | inactive | –
28 | c1cc(CN2CCCCC2)cc(OCCCNc2nc3ccccc3s2)c1 | 20.9% and -10.6% | inactive | inactive | –
29 | COc1ccccc1N1CCN(CCN(C(=O)c2ccc(F)cc2)c2ccccn2)CC1 | 5.52% | inactive | inactive | –
30 | CC(N)(Cc1ccc(O)c(O)c1)C(=O)O (stereo not drawn) | -16.9% | inactive | inactive | –
31 | CC(N)=NCCCC[C@@H](N)C(=O)O | -1.95% | inactive | inactive | –
32 | Oc1ccc(C2CNCc3sccc32)cc1O (stereo not drawn) | 8.23% | inactive | inactive | –
33 | Cc1cccc(/C=C/c2ccccc2)n1 | -2.77% | inactive | inactive | –
34 | Nc1ncnc2c1ncn2[C@@H]1O[C@H](COP(=O)(O)OP(=O)(O)OP(=O)(O)OP(=O)(O)OC[C@@H]2O[C@H](n3cnc4c(N)ncnc43)[C@@H](O)[C@H]2O)[C@@H](O)[C@H]1O | -42.2% | inactive | inactive | –
35 | Cc1cc(N)c2ccccc2[n+]1CCCCCCCCCC[n+]1c(C)cc(N)c2ccccc21 | – | – | – | inactive
